{"source": "PubChem BioAssay AID2427", "about": "(National Center for Advancing Translational Sciences (NCATS), 2010)", "target": "15-hydroxyprostaglandin dehydrogenase [NAD(+)] (Homo sapiens) (UniProt P15428)", "sequence (P15428 whole entry, looked up)": "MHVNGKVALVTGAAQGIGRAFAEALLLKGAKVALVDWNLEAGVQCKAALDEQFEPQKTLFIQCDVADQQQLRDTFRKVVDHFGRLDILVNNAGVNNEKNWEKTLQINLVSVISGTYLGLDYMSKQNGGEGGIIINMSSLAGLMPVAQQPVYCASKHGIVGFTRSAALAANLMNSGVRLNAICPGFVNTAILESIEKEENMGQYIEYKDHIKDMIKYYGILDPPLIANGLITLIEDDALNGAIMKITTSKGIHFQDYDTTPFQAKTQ", "experiment": "Thermal Shift Assay for Inhibitors of HPGD (15-Hydroxyprostaglandin Dehydrogenase)", "conditions": "Recombinant HPGD thermal shift, SYPRO orange DSF, at 250 µM, stronger effect = higher value", "method": "Assay Overview: Human 15-Hydroxyprostaglandin dehydrogenase (HPGD) catalyzes the inactivation of prostaglandin E2, and plays a major role in cancer biology by antagonizing the oncogenic potential of cyclooxygenase type 2 (COX2). Studies to assess the stability of human 15-PGDH in presence of compounds was performed as described (Niesen et al., 2007) with variations. References 1. Myung SJ, Rerko RM, Yan M, Platzer P, Guda K, Dotson A, Lawrence E, Dannenberg AJ, Lovgren AK, Luo G, Pretlow TP, Newman RA, Willis J, Dawson D, Markowitz SD. 15-Hydroxyprostaglandin dehydrogenase is an in vivo suppressor of colon tumorigenesis. Proc Natl Acad Sci U S A. 2006 Aug 8;103(32):12098-102. 2. Yan M, Rerko RM, Platzer P, Dawson D, Willis J, Tong M, Lawrence E, Lutterbaugh J, Lu S, Willson JK, Luo G, Hensold J, Tai HH, Wilson K, Markowitz SD. 15-Hydroxyprostaglandin dehydrogenase, a COX-2 oncogene antagonist, is a TGF-beta-induced suppressor of human gastrointestinal cancers. Proc Natl Acad Sci U S A. 2004 Dec 14;101(50):17468-73. 3. […]\nHPGD was diluted to a final assay concentration of 1 uM in 100 mM Tris buffer, pH 8.0, containing 0.01% Tween-20 and 1:1000 SYPRO orange dye. […] Heat denaturation curves were recorded using a RT-PCR instrument (Mx3005p, Agilent) applying a temperature gradient of 2 degree C/min. […]", "note": "Calls of active or inactive are those of the source.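 The calls were made as follows: active = melting temperature shift above 3 C; inconclusive = shift above 1 C but not above 3 C; inactive = the rest.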", "data": [{"smiles": "O=P1(Nc2ccc(F)cc2)COc2ccccc2OC1", "values": [{"measurement": "thermal shift (delta Tm)", "value": "0.5 C (inactive)"}, {"measurement": "thermal shift (delta Tm)", "setting": "measured here: delta Tm with NADH cofactor", "value": 3.3, "unit": "C"}]}]}
